According to PubChem BioAssay (NCI):
This is part of a sample that, as a whole, favours compounds with a hit. Of some 79,000 tested, about 15% had one in any assay. A number with no mark means an inactive call. Active and inactive are the calls of the source. Rule as the data show it: active = growth inhibition above about 70%; inactive = the rest.

How the values were obtained:
[1] = NCI Yeast Anticancer Drug Screen. Data for the rad50 strain (AID 155);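 also: 0% = growth of vehicle-only cultures of the same strain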; conditions: S. cerevisiae rad50 strain growth inhibition, stronger effect = higher value
Procedure, shortened: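 Genetically altered yeast (DNA repair pathway); compound treatment; growth inhibition vs vehicle ctrl.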

[2] = NCI Yeast Anticancer Drug Screen. Data for the mec2-1 strain (AID 157); conditions: S. cerevisiae mec2-1 strain, stronger effect = higher value
Procedure, shortened: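 Vehicle-treated cultures served as reference for growth inhibition of compound-exposed mec2-1 yeast.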

[3] = NCI Yeast Anticancer Drug Screen. Data for the sgs1 mgt1 strain (AID 161);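 also: 0% = growth of cultures given vehicle only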; conditions: S. cerevisiae sgs1 mgt1 strain, stronger effect = higher value
Procedure, shortened: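 Test agents were incubated with a DNA-repair-mutant yeast strain. Growth was then read and compared against vehicle-treated controls.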

[4] = NCI Yeast Anticancer Drug Screen. Data for the cln2 rad14 strain (AID 165);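 also: 0% = growth equal to vehicle treated cultures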; conditions: S. cerevisiae cln2 rad14 strain, stronger effect = higher value
Procedure, shortened: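 Each compound was tested on cln2 rad14 yeast. Inhibition of growth was calculated against vehicle-exposed controls.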

[5] = NCI Yeast Anticancer Drug Screen. Data for the bub3 strain (AID 167); conditions: S. cerevisiae bub3 mutant strain, stronger effect = higher value
Procedure, shortened: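 Yeast carrying a defined mutation is treated with each compound, and growth is compared with that of vehicle-exposed cells to give inhibition.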

[6] = NCI Yeast Anticancer Drug Screen. Data for the mlh1 rad18 strain (AID 175); conditions: S. cerevisiae mlh1 rad18 strain growth inhibition, stronger effect = higher value
Procedure, shortened: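 Vehicle-treated cultures served as the reference for growth inhibition in a yeast strain carrying DNA damage repair alterations exposed to each compound.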

[7] = at 5.0 µM (retest, dose inferred, filed as 0.5)
[8] = at 50.0 µM (retest, dose inferred, filed as 5.0)

SMILES	growth inhibition [1, 7]	growth inhibition [1, 8]	growth inhibition ([1]; at 50.0 µM)	growth inhibition [2, 7]	growth inhibition [2, 8]	growth inhibition ([2]; at 50.0 µM)	growth inhibition [3, 7]	growth inhibition [3, 8]	growth inhibition ([3]; at 50.0 µM)	growth inhibition [4, 7]	growth inhibition [4, 8]	growth inhibition ([4]; at 50.0 µM)	growth inhibition [5, 7]	growth inhibition [5, 8]	growth inhibition ([5]; at 50.0 µM)	growth inhibition [6, 7]	growth inhibition [6, 8]	growth inhibition ([6]; at 50.0 µM)
COC(=O)C(=O)C(/C=N/C(=S)NCCc1ccc(OC)c(OC)c1)=C(/O)c1ccc([N+](=O)[O-])cc1	3%	15%	0.3%	-5%	-3%	-7.95%	13%	1%	19.4%	20%	-11%	30.9%	6%	-13%	15.4%	-3%	8%	-9.7%
N#CCc1nc2c(s1)C(=O)c1ccccc1C2=O	52%	99% (active)	71.4% (active)	48%	100% (active)	82.5% (active)	47%	100% (active)	41.8%	30%	98% (active)	35.2%	55%	99% (active)	87.2% (active)	67%	99% (active)	68.7%
CCCOC(=O)CSC#N	39%	97% (active)	97.9% (active)	33%	98% (active)	98% (active)	56%	98% (active)	98.2% (active)	28%	95% (active)	97.8% (active)	33%	98% (active)	97.8% (active)	41%	98% (active)	98% (active)
COc1ccccc1/C=N/Nc1nnc(N/N=C/c2ccccc2OC)c2ccccc12	-1%	56%	74.6% (active)	13%	73% (active)	95.8% (active)	10%	89% (active)	58%	-8%	82% (active)	97.3% (active)	-5%	94% (active)	96.2% (active)	-5%	99% (active)	93.4% (active)
FC(F)(F)c1ccccc1NC(=S)SCc1ccc(Cl)cc1	3%	53%	97% (active)	-2%	95% (active)	97.2% (active)	1%	94% (active)	99.2% (active)	-3%	69%	98.5% (active)	14%	90% (active)	97.4% (active)	-3%	83% (active)	99.2% (active)
c1ccc2c(O[Si](Oc3cccc4ccccc34)(Oc3cccc4ccccc34)Oc3cccc4ccccc34)cccc2c1	7%	87% (active)	96% (active)	0%	87% (active)	97.7% (active)	3%	89% (active)	97.8% (active)	-5%	71% (active)	89.6% (active)	3%	93% (active)	96.8% (active)	2%	86% (active)	95.8% (active)
O=C(OCc1ccc2c(c1)OCO2)c1ccc(Cl)cc1	19%	23%	-0.55%	-4%	68%	-4.55%	9%	46%	-6.3%	-43%	-7%	0.05%	-1%	61%	13.9%	4%	57%	-19.6%
Cn1sc2ccccc2c1=S	-112%	98% (active)	99.6% (active)	-39%	99% (active)	99.8% (active)	-47%	99% (active)	99.7% (active)	-78%	98% (active)	99.5% (active)	-49%	98% (active)	99.5% (active)	-95%	98% (active)	99.7% (active)
CC(=O)c1cccc([N+](=O)[O-])c1	-2%	5%	27.4%	-2%	2%	-9.25%	-1%	2%	24.4%	-1%	-2%	44.9%	1%	7%	9.25%	-3%	3%	9%
CC(C)CCOc1ccc(/C=C\C(=O)O)cc1	3%	30%	61.1%	-2%	41%	81.5% (active)	-3%	38%	30.1%	-1%	87% (active)	93.9% (active)	1%	54%	71% (active)	6%	43%	75% (active)
C(=C\c1cccc2ccccc12)/c1ccncc1	8%	97% (active)	98.9% (active)	-19%	99% (active)	99.2% (active)	-14%	98% (active)	99.2% (active)	-2%	96% (active)	99% (active)	4%	97% (active)	98.5% (active)	-11%	98% (active)	99.1% (active)
S=C(Nc1ccccc1)SCc1ccc(Cl)cc1	1%	96% (active)	90.6% (active)	-6%	98% (active)	67.2%	1%	96% (active)	84.7% (active)	-6%	96% (active)	38.5%	-5%	97% (active)	86.4% (active)	-7%	97% (active)	85.5% (active)
O=S(=O)(OI(OI(OS(=O)(=O)C(F)(F)F)c1ccccc1)c1ccccc1)C(F)(F)F	58%	97% (active)	89.2% (active)	48%	98% (active)	91.5% (active)	44%	98% (active)	91.7% (active)	27%	92% (active)	91.1% (active)	65%	98% (active)	91% (active)	75% (active)	97% (active)	89.2% (active)
C[n+]1c(-c2ccc(/C=N/Nc3ccnc(N/N=C/c4ccc(-c5cn6ccccc6[n+]5C)cc4)n3)cc2)cn2ccccc21	99% (active)	99% (active)	99.3% (active)	100% (active)	99% (active)	99.5% (active)	99% (active)	99% (active)	99.2% (active)	98% (active)	99% (active)	99.3% (active)	99% (active)	99% (active)	99.4% (active)	99% (active)	99% (active)	99.2% (active)
C(=C\[P+](c1ccccc1)(c1ccccc1)c1ccccc1)/c1ccccc1	86% (active)	99% (active)	98.8% (active)	94% (active)	99% (active)	99.7% (active)	80% (active)	99% (active)	99.2% (active)	76% (active)	98% (active)	98.1% (active)	85% (active)	98% (active)	98.8% (active)	91% (active)	98% (active)	99.1% (active)
O=[N+]([O-])c1ccc(Sc2ccsc2)c([N+](=O)[O-])c1	4%	79% (active)	46.5%	14%	87% (active)	34.5%	21%	93% (active)	48.5%	4%	61%	31.8%	11%	86% (active)	41.5%	45%	96% (active)	78.8% (active)
CC1(C)/C=C/C2=Nc3cc(Br)c(Br)c(Br)c3C23CC(=O)N3/C=C(\Cl)c2nc(Br)[nH]c21 (centres undefined)	22%	97% (active)	92% (active)	15%	96% (active)	93.8% (active)	32%	98% (active)	93.8% (active)	29%	98% (active)	91.7% (active)	12%	98% (active)	93% (active)	-11%	98% (active)	92.5% (active)
CNC(=O)OCc1c(COC(=O)NC)c(-c2ccc(Cl)c(Cl)c2)n2c1Cc1ccccc1C2	-18%	97% (active)	88.7% (active)	-21%	98% (active)	92.2% (active)	-6%	85% (active)	88.8% (active)	8%	63%	90.8% (active)	-23%	97% (active)	88.1% (active)	-11%	97% (active)	87% (active)
